Results from PubChem BioAssay (NCATS).
Values joined by “and” are separate entries in the source; they are usually repeats but may differ in a detail not shown here. Equal values may be shown once. Results filed as inconclusive are left out. A call without a number means that no potency is given here. Values without a mark were called inactive. Active and inactive are the calls of the source. Calls come from the whole dose curve; as a rule, active = well fitted curve in the direction sought with a large enough effect; inconclusive = small, poorly fitted or top-dose-only effect, or another doubt; inactive = no such curve, though single readings can be large; an effect the other way counts as inactive or inconclusive.

What was measured:
[1] = target: Cellular tumor antigen p53 (Homo sapiens) (UniProt P04637); assay: Primary qHTS for small molecule compounds that upregulate eGFP-tagged delta133p53alpha (in N-terminal) cells. (AID 2060322); conditions: NCI-H358 eGFP-delta133p53alpha fluorescence, 24 h; activation: hits give high values; note: nearly all actives have a fitted effect of over 75% in size; note: potency is the fitted concentration of half-maximal effect; for activation: series mostly up to about 56 µM
Chain of Cellular tumor antigen p53 (Homo sapiens) (P04637 whole entry, looked up): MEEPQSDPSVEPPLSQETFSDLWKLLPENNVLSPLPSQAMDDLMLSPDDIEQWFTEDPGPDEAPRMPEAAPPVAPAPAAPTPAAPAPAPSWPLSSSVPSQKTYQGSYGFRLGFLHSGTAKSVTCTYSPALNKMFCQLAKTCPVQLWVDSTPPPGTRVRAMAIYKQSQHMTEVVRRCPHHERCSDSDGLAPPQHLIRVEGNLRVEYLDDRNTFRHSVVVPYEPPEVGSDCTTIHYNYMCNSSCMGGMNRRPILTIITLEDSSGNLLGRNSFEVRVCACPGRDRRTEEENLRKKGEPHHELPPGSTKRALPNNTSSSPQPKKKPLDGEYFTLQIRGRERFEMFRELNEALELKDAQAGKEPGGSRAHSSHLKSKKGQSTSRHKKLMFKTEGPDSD
How it was run: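 NCI-H358 cells pre-induced 24 h with 10 ng/ml doxycycline to express N-terminal eGFP-delta133p53alpha, then dosed 24 h at 37C without doxycycline; fixed, Hoechst-stained, GFP intensity by laser scanning cytometry, normalized to DMSO (0%) and 57.5 uM 5-azacytidine (100%).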

[2] = target: Aldehyde dehydrogenase, mitochondrial (Homo sapiens) (UniProt P05091); assay: qHTS for Inhibitors of the Aldehyde Dehydrogenase Family (ALDH2) Primary screen (AID 2061308); note: nearly all actives have a fitted effect of over 55% in size
[3] = target: Retinaldehyde dehydrogenase 3 (Homo sapiens) (UniProt P47895); assay: qHTS for Inhibitors of the Aldehyde Dehydrogenase Family (ALDH1A3) Validation screen (AID 2061312); note: nearly all actives have a fitted effect of over 45% in size
[4] = target: Retinaldehyde dehydrogenase 3 (Homo sapiens) (UniProt P47895); assay: qHTS for Inhibitors of the Aldehyde Dehydrogenase Family (ALDH1A3) Primary screen (AID 2061315)
[5] = BET inhibitor-based combinations targeting novel dependencies in MECOM-rearranged (r) AML: SET-2 cell line (AID 2202231); conditions: SET-2 AML cells viability, CellTiter-Glo luminescence, 48 h; viability: hits give low values, concentration not given here; note: nearly all actives have a fitted effect of over 35% in size; note: potency is the fitted concentration of half-maximal effect
How it was run: (§1)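 Readout: CellTiter-Glo luminescence. Exposure: 48 h, 11 concentrations, 500 cells/well. Metric: AUC and within-line Z-AUC after DMSO/empty-well normalization.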

[6] = BET inhibitor-based combinations targeting novel dependencies in MECOM-rearranged (r) AML: MV-4-11 cell line (AID 2202233); note: nearly all actives have a fitted effect of over 45% in size; note: potency is the fitted concentration of half-maximal effect
How it was run: (§2)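 Seeding density was 500 cells/well, and drug exposure lasted 48 hr under standard culture conditions. Read-out used CellTiter-Glo reagent with a 15 min room-temperature incubation before luminescence measurement; AUC and Z-AUC summarize the normalized responses.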

[7] = BET inhibitor-based combinations targeting novel dependencies in MECOM-rearranged (r) AML: HNT-34 cell line (AID 2202234); note: nearly all actives have a fitted effect of over 35% in size; note: potency is the fitted concentration of half-maximal effect
How it was run: as §2

[8] = BET inhibitor-based combinations targeting novel dependencies in MECOM-rearranged (r) AML: UCSD-AML1 cell line (AID 2202235); note: nearly all actives have a fitted effect of over 40% in size; note: potency is the fitted concentration of half-maximal effect
How it was run: as §2

[9] = BET inhibitor-based combinations targeting novel dependencies in MECOM-rearranged (r) AML: AML-191 cell line (AID 2202236; note: nearly all actives have a fitted effect of over 35% in size; note: potency is the fitted concentration of half-maximal effect)
How it was run: as §1

[10] = BET inhibitor-based combinations targeting novel dependencies in MECOM-rearranged (r) AML: AML-194 cell line (AID 2202237; note: nearly all actives have a fitted effect of over 40% in size; note: potency is the fitted concentration of half-maximal effect)
How it was run: as §1

[11] = BET inhibitor-based combinations targeting novel dependencies in MECOM-rearranged (r) AML: OCI-AML3 cell line (AID 2202232); conditions: Potency: OCI-AML3 viability; note: potency is the fitted concentration of half-maximal effect; nearly all actives have a fitted effect of over 35% in size
How it was run: as §1

Row | Structure (SMILES) | activation [1] | Potency [2] | Potency [3] | Potency [4] | viability [5] [%] | Potency [6] | Potency [7] | Potency [8] | Potency [9] | Potency [10] | Potency [5] | Potency [11] | Potency [1]
1 | CNC(=O)c1ccc(N2C(=S)N(c3cnc(C#N)c(C(F)(F)F)c3)C(=O)C23CCC3)cc1F | -16.4% and 8.59% | inactive | inactive | inactive | 98 | inactive | inactive | inactive | inactive | inactive |  |  | 
2 | CN1CCC(COc2cnc(-c3cccc(Cn4nc(-c5cccc(C#N)c5)ccc4=O)c3)nc2)CC1 | -3.12% and 9.55% | inactive | inactive | inactive | 115 | 5.9 µM (active) | inactive |  | inactive |  |  |  | 
3 | O=C(Nc1ncc(-c2cc(C(F)F)nn2-c2c(Cl)cccc2Cl)s1)C1CC1 | 7.16% | inactive | inactive | inactive |  | 1.05 µM (active) | 0.742 µM (active) | 0.833 µM (active) | 0.934 µM (active) | 0.742 µM (active) | 1.05 µM (active) |  | 
4 | CCNC(=O)CCC/C=C\C[C@@H]1[C@@H](/C=C/C(O)CCc2ccccc2)[C@@H](O)C[C@@H]1O (stereo partly drawn) | -11.9% | inactive | inactive | inactive | 121 |  | inactive | inactive | inactive | inactive |  |  | 
5 | O=C(O)CC1CCC(c2ccc(-c3ccc(Nc4ccc(C(F)(F)F)nc4)cn3)cc2)CC1 (stereo not drawn) | -9.55% | inactive | inactive | inactive | 114 | inactive |  | inactive | inactive | inactive |  |  | 
6 | O=C(NC[C@H](O)CN1CCc2ccccc2C1)c1cc(NC2COC2)ncn1 | 11.2% and -21.4% | inactive | inactive | inactive | 97 |  | inactive | inactive | inactive | inactive |  |  | 
7 | COc1cc(C)c(Sc2cnc(NC(=O)c3ccc(CNC(C)C(C)C)cc3)s2)cc1C(=O)N1CCN(C(C)=O)CC1 (stereo not drawn) | -11.2% and 19.6% | inactive | inactive | inactive |  | 7.42 µM (active) | 16.6 µM (active) | 16.6 µM (active) | 16.6 µM (active) | 14.8 µM (active) |  | 20.9 µM (active) | 
8 | COCCN1CCN(Cc2ccc(-c3n[nH]c4c3C(=O)c3c(NC(=O)NN5CCOCC5)cccc3-4)cc2)CC1 |  | inactive | inactive | inactive |  | 0.0263 µM (active) | 0.166 µM (active) | 0.148 µM (active) | 0.186 µM (active) | 0.332 µM (active) |  | 0.166 µM (active) | 0.0757 µM (active)
9 | Cn1cc(-c2ccc3nnc(C(F)(F)c4ccc5ncccc5c4)n3n2)cn1 | -10% and 1.43% | inactive | inactive | inactive | 106 |  |  | inactive |  | inactive |  |  | 
10 | Cc1nc(C(=O)NCC(=O)O)c(O)c2ccc(Oc3ccccc3)cc12 | 24.6% and -12.3% | inactive | inactive | inactive | 96.3 |  |  | inactive | inactive | inactive |  |  | 
11 | COc1cc2c(NC3CCN(CC4CCCCC4)CC3)nc(N3CCCN(C(C)C)CC3)nc2cc1OCCCN1CCCCC1 |  | inactive | inactive | inactive | 104 | 6.61 µM (active) |  | 10.5 µM (active) | 9.34 µM (active) | 16.6 µM (active) |  |  | 43.2 µM (active)
12 | CCCCOc1nc(N)c2c(n1)N(Cc1cccc(CN3CCCC3)c1)CC(=O)N2 | 5.73% | inactive | inactive | inactive | 111 |  |  | inactive | inactive | inactive |  |  | 
13 | O=C(O)CCNc1cc(N2CCc3ccccc3CC2)nc(-c2ccccn2)n1 | -6.15% and -0.477% and 0.955% | inactive | inactive | inactive | 103 | inactive | inactive | inactive | inactive | inactive |  |  | 
14 | CC(=O)N1CCN(CCOc2ccc(C3CCN(C4=Nn5c(nnc5C(F)(F)F)CC4)CC3)cc2)CC1 | -2.39% | inactive | inactive | inactive |  |  | inactive | inactive | inactive |  | 14.8 µM (active) |  | 
15 | Cn1cncc1C(N)(c1ccc(Cl)cc1)c1ccc2c(c1)c(-c1cccc(Cl)c1)cc(=O)n2C (stereo not drawn) |  | inactive | inactive | inactive |  | 5.25 µM (active) | 0.263 µM (active) |  | 4.17 µM (active) | 20.9 µM (active) | 14.8 µM (active) |  | 26.9 µM (active)
16 | CC(C)N(CCCNC(=O)Nc1ccc(C(C)(C)C)cc1)C[C@H]1O[C@@H](n2ccc3c(N)ncnc32)[C@H](O)[C@@H]1O | -20% and -29.1% | inactive | inactive | inactive | 93.2 |  | inactive | inactive | inactive | inactive |  |  | 
